# Laboratory results taken from PubChem BioAssay.
# Values joined by “and” are separate entries in the source; they are usually repeats but may differ in a detail not shown here. Equal values may be shown once. Active and inactive are the calls of the source. Rule as the data show it, unless noted: active = inhibition above about 80%; inactive = the rest.
# Legend:
# [1] = growth inhibition, single agent and combos, cell-based, chromothripsis tumors, cisplatin or BGB combos (AID 1671450); conditions: HDN33 neuroblastoma cells, stronger effect = higher value;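 also: cells exposed to compound for four days; 0% = vehicle DMSO and 100% = cell killing by high DMSO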
# [2] = growth inhibition, single agents and combos, ICB984, cell-based, cisplatin or BGB combos, synergistic combos for chromothripsis tumors (AID 1671451; call rule not given here;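 also: cells exposed for 96 hours before readout; 0% = vehicle DMSO and 100% = killing by high DMSO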); conditions: ICB984 medulloblastoma cells, drug combinations, stronger effect = higher value
# [3] = growth inhibition, single agents and combos, LFS_MB_1R, cell-based, cisplatin or BGB combos, synergistic combos for chromothripsis tumors (AID 1671452); conditions: LFS_MB_1R medulloblastoma cells, stronger effect = higher value;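 also: cells exposed for 96 hours before readout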
# [4] = growth inhibition, single agents and combos, HTB85, cell-based, BGB or cisplatin IC20 combos, synergistic combos for chromothripsis tumors (AID 1671453); conditions: HTB85 osteosarcoma cells, drug combinations, stronger effect = higher value;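 also: cells exposed for 96 hours before readout; 0% = vehicle DMSO and 100% = high DMSO killing control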
# [5] = growth inhibition, single agents and combos, CRL2098, cell-based, BGB or cisplatin IC20 combos, synergistic combos for chromothripsis tumors (AID 1671454); conditions: CRL2098 osteosarcoma cells, drug combinations, stronger effect = higher value;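 also: cells exposed for 96 h before readout; 0% = vehicle DMSO and 100% = killing by high DMSO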
# [6] = growth inhibition, single agents and combos, HD-MB03, cell-based, BGB or cisplatin IC20 combos, synergistic combos for chromothripsis tumors (AID 1671455; in the data active = inhibition above about 83%;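 also: 0% = vehicle DMSO and 100% = high DMSO as cytotoxic control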); conditions: HD-MB03 medulloblastoma cells, stronger effect = higher value
# [7] = growth inhibition, single agents and combos, UWB1.289, cell-based, BGB or cisplatin combos, synergistic combos for chromothripsis tumors (AID 1671456); conditions: UWB1.289 ovarian carcinoma cells, stronger effect = higher value;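 also: cells exposed to compound for four days; 0% = vehicle DMSO and 100% = killing by high DMSO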
# [8] = growth inhibition, single agents and combos, LFS_MB_2R, cell-based, cisplatin combos, synergistic combos for chromothripsis tumors (AID 1671457); conditions: LFS_MB_2R medulloblastoma cells, stronger effect = higher value;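 also: cells exposed to compound for four days before readout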
# [9] = growth inhibition, MDA-MB-436, cell-based, BGB or cisplatin combos, synergistic combos for chromothripsis tumors (AID 1671458; call rule not given here;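 also: cells exposed for 96 hours; 0% = vehicle DMSO and 100% = killing by high DMSO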); conditions: MDA-MB-436 breast carcinoma growth inhibition, drug combinations, stronger effect = higher value
# [10] = UWB1.289_BRCA1 ovarian cancer growth, cell-based, BGB or cisplatin combinations (AID 1671459); conditions: UWB1.289 BRCA1 ovarian carcinoma, drug combinations, stronger effect = higher value
# [11] = drug combination toxicity in non-malignant astrocytes – cell-based, BGB or cisplatin IC20 combos, cytotoxicity control for chromothriptic childhood tumor combination screen (AID 1671460); conditions: Human astrocytes, viability inhibition, drug combinations, at 0.5 µM, stronger effect = higher value;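 also: cells exposed to compounds for 96 hours before viability readout; 0% = vehicle and 100% = killing control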
# [12] = BT084 cell growth, single and combined drugs, ICGC_MB145, cisplatin and BGB IC40 combos (AID 1671461); conditions: BT084 medulloblastoma cells, drug combinations, stronger effect = higher value;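 also: cells exposed to drugs for 96 hours; 0% = vehicle DMSO and 100% = high DMSO full killing control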
# [13] = RCMB18 cell growth, single agent and combined, cisplatin and BGB IC40 combos (AID 1671462); conditions: RCMB18 medulloblastoma cells, stronger effect = higher value;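 also: cells exposed to compound for four days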
# [14] = CRL1545 cell growth, single agent and combined, cisplatin and BGB IC20 combos (AID 1671464); conditions: CRL1545 osteosarcoma cells, stronger effect = higher value;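 also: cells exposed to compound for 96 hours before readout; 0% = vehicle DMSO and 100% = high DMSO killing control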
# [15] = measured here: with cisplatin IC20 combination, at 0.5 µM
# [16] = measured here: combination with cisplatin, at 0.5 µM
# [17] = measured here: combination with cisplatin, at 5 µM
smiles,measurement,setting,value
NC(=O)c1ccc(I)c([N+](=O)[O-])c1,inhibition,[1]; [15],8.47% and -16.9%
same,inhibition,"[1]; single agent, at 5 µM",-4.01% and -42.6%
same,inhibition,"[2]; BGB IC20 combo, at 0.005 µM",6.79% and -19.8%
same,inhibition,"[2]; BGB IC40 combo, at 0.005 µM",-8.71% and -63.3%
same,inhibition,"[2]; BGB IC40 combo, at 0.05 µM",6.96% and -25.8%
same,inhibition,[2]; at 0.5 µM,-18.4% (inactive) and -40.8% (inactive)
same,inhibition,"[2]; cisplatin combo, at 0.05 µM",4.36% and -30.8%
same,inhibition,"[2]; cisplatin combo, at 0.5 µM",-11.9% and -53.2%
same,inhibition,"[2]; cisplatin combo, at 5 µM",-10.4% and -25.8%
same,inhibition,"[2]; measured here: 5 uM single agent, at 5 µM",-7.67% and -25%
same,inhibition,[3]; at 0.5 µM,-3.89% (inactive) and -33.7% (inactive)
same,inhibition,"[3]; measured here: combination with BGB IC40, at 0.05 µM",-3.85% and -20%
same,inhibition,[3]; [16],-8.55% and -54.4%
same,inhibition,[3]; [17],14.7% and -8.48%
same,inhibition,[4]; at 0.5 µM,9.09% (inactive) and -11.2% (inactive)
same,inhibition,"[4]; measured here: with BGB IC20, at 0.5 µM",18.2% and -8.85%
same,inhibition,"[4]; measured here: with BGB IC20, at 5 µM",-13% and -0.795%
same,inhibition,"[4]; measured here: with cisplatin IC20, at 0.5 µM",-4.67% and -22.1%
same,inhibition,"[4]; measured here: with cisplatin IC20, at 5 µM",-22.8% and -21.8%
same,inhibition,"[4]; single agent, at 5 µM",-0.511% and -17.6%
same,inhibition,[5]; at 0.5 µM,-9.77% (inactive) and -68.7% (inactive)
same,inhibition,"[5]; measured here: combination with BGB at IC20, at 0.5 µM",4.55% and -23.6%
same,inhibition,"[5]; measured here: combination with cisplatin at IC20, at 0.5 µM",-0.612% and -98.1%
same,inhibition,[6]; at 0.5 µM,2.12% (inactive) and -9.81% (inactive)
same,inhibition,"[6]; measured here: combo with BGB at IC20, at 0.5 µM",8.1% and -18.5%
same,inhibition,"[6]; measured here: combo with cisplatin at IC20, at 0.5 µM",1.77% and -5.96%
same,inhibition,[7]; at 0.5 µM,4.39% (inactive) and -12.6% (inactive)
same,inhibition,"[7]; measured here: inhibition with BGB combination, at 0.05 µM",-4.87% and -28.1%
same,inhibition,"[7]; measured here: inhibition with cisplatin combination, at 0.05 µM",4.41% and -26.6%
same,inhibition,[8]; at 0.5 µM,-3.62% (inactive) and -27.7% (inactive)
same,inhibition,[8]; [16],4.37% and -27.4%
same,inhibition,[8]; [17],-55.7% and -23.8%
same,inhibition,[9]; at 0.5 µM,-14.6% (inactive) and -27.1% (inactive)
same,inhibition,"[9]; measured here: BGB combination, at 0.5 µM",-12.7% and -19.7%
same,inhibition,"[9]; measured here: BGB combination, at 5 µM",6.5% and -14.3%
same,inhibition,"[9]; measured here: cisplatin combination, at 0.5 µM",-24.5% and -37.3%
same,inhibition,"[9]; measured here: cisplatin combination, at 5 µM",-16.7% and -24%
same,inhibition,"[10]; BGB combination, concentration series, at 5 µM",8.62% and -14.6%
same,inhibition,[10]; at 0.5 µM,3.67% (inactive) and -21.5% (inactive)
same,inhibition,"[10]; cisplatin combination, concentration series, at 5 µM",11.7% and -8.59%
same,inhibition,[11],13.4% (inactive) and -16.5% (inactive)
same,inhibition,[11]; measured here: combo with BGB IC20,12.4% and -9.72%
same,inhibition,[11]; measured here: combo with cisplatin IC20,18.2% and -4.93%
same,inhibition,[12]; at 0.5 µM,-19.3% (inactive) and -16.2% (inactive)
same,inhibition,"[12]; cisplatin combination, at 0.5 µM",8.84% and -1.53%
same,inhibition,"[12]; cisplatin combination, at 5 µM",4.99% and 0.215%
same,inhibition,"[12]; measured here: BGB IC40 combination 0.05 uM, at 0.05 µM",25.4% and -22.5%
same,inhibition,"[12]; single agent, at 5 µM",-9.27% and -35.4%
same,inhibition,[13]; at 0.5 µM,2.19% (inactive) and -9.96% (inactive)
same,inhibition,"[13]; cisplatin combo, at 5 µM",15.5% and 33.9%
same,inhibition,"[13]; measured here: BGB IC40 combination, at 0.05 µM",-12.1% and -17.3%
same,inhibition,[13]; [16],21.4% and 23.8%
same,inhibition,"[13]; single agent, at 5 µM",-9.55% and -39.2%
same,inhibition,[14]; at 0.5 µM,3.31% (inactive) and -13.9% (inactive)
same,inhibition,"[14]; measured here: with BGB IC20 combination, at 0.5 µM",-14.5% and -22.9%
same,inhibition,[14]; [15],10.2% and -9.34%
same,inhibition,"[14]; single agent, at 0.05 µM",-40.1% and -19.9%
same,inhibition,"[14]; single agent, at 5 µM",-12.7% and -3.93%
